Results published in article PMC11006913.

Tests used:
Experiment in all cases: PBM; 200 nM protein, PBS
Details in all cases: dsDNA, one strand shown
[1] = target: HOXB9 (Homo sapiens, UniProt P17482 171-250, T197M)
[2] = target: HOXC9 (Homo sapiens, UniProt P31274 178-260, K195R)
[3] = target: HOXC10 (Homo sapiens, UniProt Q9NYD6 254-340)
[4] = target: HOXB9 (Homo sapiens, UniProt P17482 171-250)
[5] = target: HOXC9 (Homo sapiens, UniProt P31274 178-260)
[6] = target: HOXD13 (Homo sapiens, UniProt P35453 263-343, T313R)
[7] = target: HOXC9 (Homo sapiens, UniProt P31274 178-260, R193K)
[8] = target: HOXD13 (Homo sapiens, UniProt P35453 263-343)
[9] = target: HOXC10 (Homo sapiens, UniProt Q9NYD6 254-340, K271E)
[10] = target: HOXD13 (Homo sapiens, UniProt P35453 263-343, T313A)
[11] = target: HOXB9 (Homo sapiens, UniProt P17482 171-250, R186Q)
[12] = target: HOXC9 (Homo sapiens, UniProt P31274 178-260, R222W)
[13] = target: ALX4 (Homo sapiens, UniProt Q9H161 200-286)
[14] = target: ALX4 (Homo sapiens, UniProt Q9H161 200-286, Q225E)
Chain of ALX4 (Homo sapiens, UniProt Q9H161 200-286, Q225E) (Q9H161 200-286 Q225E): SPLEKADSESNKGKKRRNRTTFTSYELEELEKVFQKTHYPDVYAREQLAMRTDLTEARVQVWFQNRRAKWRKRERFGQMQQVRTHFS

Chain of HOXC10 (Homo sapiens, UniProt Q9NYD6 254-340, K271E) (Q9NYD6 254-340 K271E): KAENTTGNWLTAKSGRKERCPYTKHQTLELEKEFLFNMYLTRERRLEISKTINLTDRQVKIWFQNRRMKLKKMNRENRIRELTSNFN
Chain of HOXD13 (Homo sapiens, UniProt P35453 263-343) (P35453 263-343): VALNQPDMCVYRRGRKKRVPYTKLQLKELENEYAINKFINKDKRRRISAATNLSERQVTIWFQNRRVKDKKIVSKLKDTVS
Chain of HOXB9 (Homo sapiens, UniProt P17482 171-250, T197M) (P17482 171-250 T197M): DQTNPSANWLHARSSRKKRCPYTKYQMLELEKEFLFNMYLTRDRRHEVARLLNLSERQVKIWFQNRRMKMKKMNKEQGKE
Chain of HOXC9 (Homo sapiens, UniProt P31274 178-260, R193K) (P31274 178-260 R193K): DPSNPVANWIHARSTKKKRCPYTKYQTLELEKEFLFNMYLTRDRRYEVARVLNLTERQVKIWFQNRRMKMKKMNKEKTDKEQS
Chain of HOXB9 (Homo sapiens, UniProt P17482 171-250, R186Q) (P17482 171-250 R186Q): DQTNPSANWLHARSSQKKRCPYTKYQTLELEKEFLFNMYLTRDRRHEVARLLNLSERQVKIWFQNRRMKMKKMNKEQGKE
Chain of HOXC9 (Homo sapiens, UniProt P31274 178-260, K195R) (P31274 178-260 K195R): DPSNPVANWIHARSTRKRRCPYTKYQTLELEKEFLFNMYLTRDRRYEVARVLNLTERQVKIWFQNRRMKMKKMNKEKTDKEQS
Chain of HOXC9 (Homo sapiens, UniProt P31274 178-260, R222W) (P31274 178-260 R222W): as the sequence (P31274 178-260 R193K) above, with K16R, R45W counted along it
Chain of HOXC10 (Homo sapiens, UniProt Q9NYD6 254-340) (Q9NYD6 254-340): as the sequence (Q9NYD6 254-340 K271E) above, with E18K counted along it
Chain of HOXD13 (Homo sapiens, UniProt P35453 263-343, T313A) (P35453 263-343 T313A): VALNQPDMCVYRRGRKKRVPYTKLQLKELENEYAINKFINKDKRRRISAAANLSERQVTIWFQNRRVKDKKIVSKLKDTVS
Chain of HOXC9 (Homo sapiens, UniProt P31274 178-260) (P31274 178-260): as the sequence (P31274 178-260 R193K) above, with K16R counted along it
Chain of HOXB9 (Homo sapiens, UniProt P17482 171-250) (P17482 171-250): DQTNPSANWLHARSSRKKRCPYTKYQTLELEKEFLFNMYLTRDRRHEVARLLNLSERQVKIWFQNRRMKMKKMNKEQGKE
Chain of HOXD13 (Homo sapiens, UniProt P35453 263-343, T313R) (P35453 263-343 T313R): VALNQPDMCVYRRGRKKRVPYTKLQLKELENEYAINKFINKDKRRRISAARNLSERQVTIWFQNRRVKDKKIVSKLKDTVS
Chain of ALX4 (Homo sapiens, UniProt Q9H161 200-286) (Q9H161 200-286): as the sequence (Q9H161 200-286 Q225E) above, with E26Q counted along it

Sequence	binding signal [1]	binding signal [2]	binding signal [3]	binding signal [4]	binding signal [5]	binding signal [6]	binding signal [7]	binding signal [8]	binding signal [9]	binding signal [10]	binding signal [11]	binding signal [12]	binding signal [13]	binding signal [14]
ATTTATGA	9.81 upbm affinity estimate (log intensity, higher = more binding, comparable within an allelic series)	12.5 upbm affinity estimate (log intensity, higher = more binding, comparable within an allelic series)	12.4 upbm affinity estimate (log intensity, higher = more binding, comparable within an allelic series)	11.8 upbm affinity estimate (log intensity, higher = more binding, comparable within an allelic series)	12.7 upbm affinity estimate (log intensity, higher = more binding, comparable within an allelic series)	10.9 upbm affinity estimate (log intensity, higher = more binding, comparable within an allelic series)	12.6 upbm affinity estimate (log intensity, higher = more binding, comparable within an allelic series)	12 upbm affinity estimate (log intensity, higher = more binding, comparable within an allelic series)	11.7 upbm affinity estimate (log intensity, higher = more binding, comparable within an allelic series)	11.8 upbm affinity estimate (log intensity, higher = more binding, comparable within an allelic series)	11.5 upbm affinity estimate (log intensity, higher = more binding, comparable within an allelic series)	11.1 upbm affinity estimate (log intensity, higher = more binding, comparable within an allelic series)	–	–
GTCATAAA	9.98 upbm affinity estimate (log intensity, higher = more binding, comparable within an allelic series)	13.1 upbm affinity estimate (log intensity, higher = more binding, comparable within an allelic series)	12.9 upbm affinity estimate (log intensity, higher = more binding, comparable within an allelic series)	12.5 upbm affinity estimate (log intensity, higher = more binding, comparable within an allelic series)	13.1 upbm affinity estimate (log intensity, higher = more binding, comparable within an allelic series)	10.9 upbm affinity estimate (log intensity, higher = more binding, comparable within an allelic series)	13.1 upbm affinity estimate (log intensity, higher = more binding, comparable within an allelic series)	12.1 upbm affinity estimate (log intensity, higher = more binding, comparable within an allelic series)	12.4 upbm affinity estimate (log intensity, higher = more binding, comparable within an allelic series)	11.8 upbm affinity estimate (log intensity, higher = more binding, comparable within an allelic series)	12.2 upbm affinity estimate (log intensity, higher = more binding, comparable within an allelic series)	11.2 upbm affinity estimate (log intensity, higher = more binding, comparable within an allelic series)	–	–
ATTTTATG	9.94 upbm affinity estimate (log intensity, higher = more binding, comparable within an allelic series)	13 upbm affinity estimate (log intensity, higher = more binding, comparable within an allelic series)	12.7 upbm affinity estimate (log intensity, higher = more binding, comparable within an allelic series)	12.5 upbm affinity estimate (log intensity, higher = more binding, comparable within an allelic series)	13.1 upbm affinity estimate (log intensity, higher = more binding, comparable within an allelic series)	10.8 upbm affinity estimate (log intensity, higher = more binding, comparable within an allelic series)	13 upbm affinity estimate (log intensity, higher = more binding, comparable within an allelic series)	11.8 upbm affinity estimate (log intensity, higher = more binding, comparable within an allelic series)	12.1 upbm affinity estimate (log intensity, higher = more binding, comparable within an allelic series)	11.5 upbm affinity estimate (log intensity, higher = more binding, comparable within an allelic series)	12.1 upbm affinity estimate (log intensity, higher = more binding, comparable within an allelic series)	11.4 upbm affinity estimate (log intensity, higher = more binding, comparable within an allelic series)	–	–
ACTATAAA	9.75 upbm affinity estimate (log intensity, higher = more binding, comparable within an allelic series)	12.4 upbm affinity estimate (log intensity, higher = more binding, comparable within an allelic series)	12.1 upbm affinity estimate (log intensity, higher = more binding, comparable within an allelic series)	11.7 upbm affinity estimate (log intensity, higher = more binding, comparable within an allelic series)	12.6 upbm affinity estimate (log intensity, higher = more binding, comparable within an allelic series)	10.9 upbm affinity estimate (log intensity, higher = more binding, comparable within an allelic series)	12.5 upbm affinity estimate (log intensity, higher = more binding, comparable within an allelic series)	12 upbm affinity estimate (log intensity, higher = more binding, comparable within an allelic series)	11.4 upbm affinity estimate (log intensity, higher = more binding, comparable within an allelic series)	11.8 upbm affinity estimate (log intensity, higher = more binding, comparable within an allelic series)	11.4 upbm affinity estimate (log intensity, higher = more binding, comparable within an allelic series)	11 upbm affinity estimate (log intensity, higher = more binding, comparable within an allelic series)	–	–
CCTTGCAG	8.52 upbm affinity estimate (log intensity, higher = more binding, comparable within an allelic series)	9.62 upbm affinity estimate (log intensity, higher = more binding, comparable within an allelic series)	–	8.41 upbm affinity estimate (log intensity, higher = more binding, comparable within an allelic series)	9.66 upbm affinity estimate (log intensity, higher = more binding, comparable within an allelic series)	–	9.67 upbm affinity estimate (log intensity, higher = more binding, comparable within an allelic series)	–	–	–	8.42 upbm affinity estimate (log intensity, higher = more binding, comparable within an allelic series)	9.74 upbm affinity estimate (log intensity, higher = more binding, comparable within an allelic series)	7.87 upbm affinity estimate (log intensity, higher = more binding, comparable within an allelic series)	8.04 upbm affinity estimate (log intensity, higher = more binding, comparable within an allelic series)
CATTAAAC	9.93 upbm affinity estimate (log intensity, higher = more binding, comparable within an allelic series)	12.5 upbm affinity estimate (log intensity, higher = more binding, comparable within an allelic series)	12.2 upbm affinity estimate (log intensity, higher = more binding, comparable within an allelic series)	11.8 upbm affinity estimate (log intensity, higher = more binding, comparable within an allelic series)	12.6 upbm affinity estimate (log intensity, higher = more binding, comparable within an allelic series)	–	12.6 upbm affinity estimate (log intensity, higher = more binding, comparable within an allelic series)	–	11.9 upbm affinity estimate (log intensity, higher = more binding, comparable within an allelic series)	–	11.6 upbm affinity estimate (log intensity, higher = more binding, comparable within an allelic series)	10.9 upbm affinity estimate (log intensity, higher = more binding, comparable within an allelic series)	–	–
